We go through 28 compounds from PubChem BioAssay (Tox21).

In assay [1] the target is Acetylcholinesterase (Homo sapiens) (UniProt P22303). Kind of assay: Acetylcholinesterase (AChE) small molecule antagonists: enzyme-based qHTS assay (AID 1347397; calls by dose curve; also: nearly all actives have a fitted effect of over 55% in size). The note with it: Potency: AChE enzyme activity inhibition. In outline:
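Recombinant human AChE, dispensed at 50 mU/mL, was preincubated with Tox21 10K compounds or DMSO vehicle for 30 min at room temperature. DTNB plus acetylthiocholine was then added, and thiocholine was measured colorimetrically after a further 10 min.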
(In general: qHTS replaces the single test concentration by a dilution series.)

Assay [2] has the same target. Kind of assay: Acetylcholinesterase (AChE) small molecule antagonists: fluorescence cell-based qHTS assay (AID 1347398; calls by dose curve; also: nearly all actives have a fitted effect of over 50% in size; also: potency is read from the fitted curve at half-maximal effect). The note with it: Potency: AChE activity. In outline: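 Human SH-SY5Y cells were plated overnight at 37 C, exposed to compound for 30 min at 37 C, 5% CO2, then given acetylthiocholine plus Thiolite Green for 40 min at room temperature; thiocholine fluorescence (Ex/Em 490/520 nm) reports endogenous AChE activity.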

The target is the same in assay [3]. Description: Acetylcholinesterase (AChE) small molecule antagonists: enzyme-based qHTS assay with human liver microsomes (AID 1347399; calls by dose curve; also: nearly all actives have a fitted effect of over 60% in size). The following applies: Potency: qHTS inhibition. The gist of the method:
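Recombinant human AChE (50 mU/mL in the enzyme mix) and human liver microsomes (0.25 mg/mL final) were preincubated with compound and NADPH (0.25 mg/mL final) for 30 min at 37 C. Acetylthiocholine/DTNB was then added; thiocholine was read colorimetrically after 10 min at room temperature.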

In assay [4] the target is Cytochrome P450 2D6 (Homo sapiens) (UniProt P10635). Description: Cytochrome P450 Family 2 Subfamily D Member 6 (CYP2D6) small molecule antagonists: luciferase reporter qHTS assay (AID 1671196). Also: nearly all actives have a fitted effect of over 50% in size. Also: potency is read from the fitted curve at half-maximal effect. As to activity change, negative = inhibition: series mostly up to about 120 µM. The gist of the method: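 Read-out is luminescence from luciferin formed by CYP2D6 turnover of a proluciferin substrate, recorded as relative luminescence units. Reactions ran 1 h at room temperature after NADPH regeneration solution was added.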
In general terms: In a reporter assay the amount or activity of a reporter protein is the signal.

Assay [5] has as its target Cytochrome P450 2C9 (Homo sapiens) (UniProt P11712). Description: Cytochrome P450 Family 2 Subfamily C Member 9 (CYP2C9) small molecule antagonists: luciferase reporter qHTS assay (AID 1671198). Also: nearly all actives have a fitted effect of over 50% in size. Also: potency is read from the fitted curve at half-maximal effect. As to activity change, negative = inhibition: series mostly up to about 120 µM. In outline: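 CYP2C9 activity was measured with a P450-Glo proluciferin substrate. Enzyme–substrate mix was held with compound for 10 min at room temperature, then NADPH regeneration solution was added for 1 h at 37C. Luciferin product was read as luminescence.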

The target in assay [6] is Cytochrome P450 1A2 (Homo sapiens) (UniProt P05177). Description: Cytochrome P450 Family 1 Subfamily A Member 2 (CYP1A2) small molecule antagonists: luciferase reporter qHTS assay (AID 1671199). Also: nearly all actives have a fitted effect of over 50% in size. Also: potency is read from the fitted curve at half-maximal effect. As to activity change, negative = inhibition: series mostly up to about 120 µM. The gist of the method: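 P450-Glo CYP1A2, 1536-well qHTS: enzyme/proluciferin substrate + cpd (DMSO), 10 min RT; NADPH regen, 1 h RT; detection reagent, 20 min; luminescence, RLU.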

Assay [7] concerns the target Voltage-gated inwardly rectifying potassium channel KCNH2 (Homo sapiens) (UniProt Q12809). Description: Human Ether-a-go-go-Related Gene (hERG) channel small molecule antagonists: fluorescence cell-based qHTS assay (AID 1671200). Also: nearly all actives have a fitted effect of over 50% in size. Also: potency is read from the fitted curve at half-maximal effect.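 As to activity change, negative = inhibition: hERG-expressing U2OS cells given a thallium stimulus after FluxOR II dye loading; series mostly up to about 77 µM.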 In outline: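 Measured: Tl+ flux via fluorescence (480/540 nm) in hERG-expressing U2OS cells after 1 h dye loading at room temperature.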
In general terms: hERG is a cardiac potassium channel; its block is linked to QT prolongation.

The target of assay [8] is Cytochrome P450 2C19 (Homo sapiens) (UniProt P33261). Description: Cytochrome P450 Family 2 Subfamily C Member 19 (CYP2C19) small molecule antagonists: luciferase reporter qHTS assay (AID 1671197). Also: nearly all actives have a fitted effect of over 65% in size. Also: potency is read from the fitted curve at half-maximal effect. As to activity change, negative = inhibition: series mostly up to about 120 µM. In outline:
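First, compounds are pinned into enzyme-substrate mix and held 10 min at room temperature. Second, NADPH regeneration solution is added and plates incubate 1 h at 37C. Third, detection reagent is added and luminescence read after 20 min.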

The target in assay [9] is Cytochrome P450 3A4 (Homo sapiens) (UniProt P08684). Kind of assay: Cytochrome P450 Family 3 Subfamily A Member 4 (CYP3A4) small molecule antagonists: luciferase reporter qHTS assay (AID 1671201). Also: nearly all actives have a fitted effect of over 50% in size. Also: potency is read from the fitted curve at half-maximal effect. As to activity change, negative = inhibition: series mostly up to about 120 µM. In outline:
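Setup: enzyme-substrate mix, compound pin transfer, 10 min RT. Reaction: NADPH regeneration solution, 1 h RT. Readout: detection reagent stops turnover, luminescence measured after 20 min, expressed in relative luminescence units.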

The structures appear in SMILES notation. Values joined by “and” are separate entries in the source; they are usually repeats but may differ in a detail not shown here. Equal values may be shown once. Values without a mark were called inactive. Records with an inconclusive call do not appear. Active and inactive are the calls of the source. Unless noted, calls follow the shape of the dose curve; as a rule, active = well fitted curve in the direction sought with a large enough effect in the repeat runs; inconclusive = weak or mixed curves; inactive = no such curve, though single readings can be large; an effect the other way counts as inactive or inconclusive.
% is scaled to controls: 0 for no effect and ±100 for the full control effect.

Chain of Cytochrome P450 2D6 (Homo sapiens) (P10635 whole entry, looked up): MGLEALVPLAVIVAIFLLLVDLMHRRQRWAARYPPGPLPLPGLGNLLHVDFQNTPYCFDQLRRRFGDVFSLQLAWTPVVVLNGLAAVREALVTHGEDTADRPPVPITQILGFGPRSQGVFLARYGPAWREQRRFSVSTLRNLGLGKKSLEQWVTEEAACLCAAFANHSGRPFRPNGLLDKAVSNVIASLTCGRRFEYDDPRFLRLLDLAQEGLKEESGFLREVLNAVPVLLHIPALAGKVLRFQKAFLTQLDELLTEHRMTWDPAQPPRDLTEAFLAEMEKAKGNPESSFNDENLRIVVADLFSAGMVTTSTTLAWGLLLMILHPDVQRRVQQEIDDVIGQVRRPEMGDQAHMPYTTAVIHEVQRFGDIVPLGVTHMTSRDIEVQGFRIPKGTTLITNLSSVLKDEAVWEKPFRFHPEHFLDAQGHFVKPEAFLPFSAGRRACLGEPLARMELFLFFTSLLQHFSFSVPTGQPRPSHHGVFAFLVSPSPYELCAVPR
Chain of Cytochrome P450 1A2 (Homo sapiens) (P05177 whole entry, looked up): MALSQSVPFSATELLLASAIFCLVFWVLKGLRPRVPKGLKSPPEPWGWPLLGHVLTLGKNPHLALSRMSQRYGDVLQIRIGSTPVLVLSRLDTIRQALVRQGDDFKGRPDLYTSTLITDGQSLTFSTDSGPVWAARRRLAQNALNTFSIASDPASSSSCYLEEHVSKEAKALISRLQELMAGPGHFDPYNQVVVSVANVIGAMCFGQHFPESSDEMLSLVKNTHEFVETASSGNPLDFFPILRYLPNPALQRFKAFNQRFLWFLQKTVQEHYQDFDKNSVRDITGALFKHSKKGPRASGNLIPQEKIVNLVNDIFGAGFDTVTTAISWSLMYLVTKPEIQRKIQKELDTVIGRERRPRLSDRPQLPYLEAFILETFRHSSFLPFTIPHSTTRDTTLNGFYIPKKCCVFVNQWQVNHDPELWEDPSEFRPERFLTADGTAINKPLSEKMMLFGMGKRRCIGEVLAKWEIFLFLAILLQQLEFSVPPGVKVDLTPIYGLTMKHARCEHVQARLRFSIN
Chain of Cytochrome P450 3A4 (Homo sapiens) (P08684 whole entry, looked up): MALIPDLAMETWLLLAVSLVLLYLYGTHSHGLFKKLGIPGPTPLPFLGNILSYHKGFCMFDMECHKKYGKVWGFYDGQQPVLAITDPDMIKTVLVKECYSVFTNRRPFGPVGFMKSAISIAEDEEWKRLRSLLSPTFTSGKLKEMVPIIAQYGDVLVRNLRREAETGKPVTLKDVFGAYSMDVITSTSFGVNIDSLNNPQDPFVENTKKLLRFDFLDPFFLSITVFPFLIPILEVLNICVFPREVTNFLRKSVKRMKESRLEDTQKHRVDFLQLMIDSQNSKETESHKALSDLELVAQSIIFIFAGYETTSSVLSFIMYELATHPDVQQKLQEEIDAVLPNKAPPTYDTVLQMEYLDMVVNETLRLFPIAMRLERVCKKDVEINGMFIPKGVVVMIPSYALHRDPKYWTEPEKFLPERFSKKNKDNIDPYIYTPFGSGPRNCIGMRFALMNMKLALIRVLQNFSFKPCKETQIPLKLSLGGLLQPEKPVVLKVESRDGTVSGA
Chain of Cytochrome P450 2C9 (Homo sapiens) (P11712 whole entry, looked up): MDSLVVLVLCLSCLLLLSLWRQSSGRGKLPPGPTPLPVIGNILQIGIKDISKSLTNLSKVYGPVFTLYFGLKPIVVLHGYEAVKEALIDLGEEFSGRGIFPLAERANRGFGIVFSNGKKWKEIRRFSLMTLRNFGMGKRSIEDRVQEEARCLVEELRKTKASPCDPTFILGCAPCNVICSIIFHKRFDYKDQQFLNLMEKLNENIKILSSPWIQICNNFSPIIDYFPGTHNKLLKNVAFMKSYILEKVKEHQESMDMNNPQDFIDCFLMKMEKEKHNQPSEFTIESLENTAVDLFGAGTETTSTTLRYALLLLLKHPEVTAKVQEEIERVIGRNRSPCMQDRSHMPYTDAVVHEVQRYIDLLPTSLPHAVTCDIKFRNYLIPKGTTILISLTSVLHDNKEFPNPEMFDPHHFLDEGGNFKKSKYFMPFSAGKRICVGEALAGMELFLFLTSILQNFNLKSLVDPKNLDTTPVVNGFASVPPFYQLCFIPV
Chain of Acetylcholinesterase (Homo sapiens) (P22303 whole entry, looked up): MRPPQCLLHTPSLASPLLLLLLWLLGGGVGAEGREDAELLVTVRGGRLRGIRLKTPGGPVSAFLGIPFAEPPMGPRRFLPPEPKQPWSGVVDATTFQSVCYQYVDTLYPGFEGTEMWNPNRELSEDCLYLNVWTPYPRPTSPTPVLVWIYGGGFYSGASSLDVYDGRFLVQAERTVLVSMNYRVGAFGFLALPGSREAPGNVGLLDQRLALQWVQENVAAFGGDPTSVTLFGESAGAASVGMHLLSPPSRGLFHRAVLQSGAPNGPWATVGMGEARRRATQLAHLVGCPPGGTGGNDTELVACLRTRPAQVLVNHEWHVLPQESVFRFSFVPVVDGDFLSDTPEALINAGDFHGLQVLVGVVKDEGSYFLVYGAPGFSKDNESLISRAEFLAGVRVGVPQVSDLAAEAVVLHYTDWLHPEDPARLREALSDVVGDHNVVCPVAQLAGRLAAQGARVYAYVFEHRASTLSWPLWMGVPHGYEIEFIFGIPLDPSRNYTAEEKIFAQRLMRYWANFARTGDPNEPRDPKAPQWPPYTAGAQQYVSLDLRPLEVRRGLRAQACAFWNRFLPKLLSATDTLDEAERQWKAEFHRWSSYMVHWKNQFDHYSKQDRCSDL
Chain of Voltage-gated inwardly rectifying potassium channel KCNH2 (Homo sapiens) (Q12809 whole entry, looked up): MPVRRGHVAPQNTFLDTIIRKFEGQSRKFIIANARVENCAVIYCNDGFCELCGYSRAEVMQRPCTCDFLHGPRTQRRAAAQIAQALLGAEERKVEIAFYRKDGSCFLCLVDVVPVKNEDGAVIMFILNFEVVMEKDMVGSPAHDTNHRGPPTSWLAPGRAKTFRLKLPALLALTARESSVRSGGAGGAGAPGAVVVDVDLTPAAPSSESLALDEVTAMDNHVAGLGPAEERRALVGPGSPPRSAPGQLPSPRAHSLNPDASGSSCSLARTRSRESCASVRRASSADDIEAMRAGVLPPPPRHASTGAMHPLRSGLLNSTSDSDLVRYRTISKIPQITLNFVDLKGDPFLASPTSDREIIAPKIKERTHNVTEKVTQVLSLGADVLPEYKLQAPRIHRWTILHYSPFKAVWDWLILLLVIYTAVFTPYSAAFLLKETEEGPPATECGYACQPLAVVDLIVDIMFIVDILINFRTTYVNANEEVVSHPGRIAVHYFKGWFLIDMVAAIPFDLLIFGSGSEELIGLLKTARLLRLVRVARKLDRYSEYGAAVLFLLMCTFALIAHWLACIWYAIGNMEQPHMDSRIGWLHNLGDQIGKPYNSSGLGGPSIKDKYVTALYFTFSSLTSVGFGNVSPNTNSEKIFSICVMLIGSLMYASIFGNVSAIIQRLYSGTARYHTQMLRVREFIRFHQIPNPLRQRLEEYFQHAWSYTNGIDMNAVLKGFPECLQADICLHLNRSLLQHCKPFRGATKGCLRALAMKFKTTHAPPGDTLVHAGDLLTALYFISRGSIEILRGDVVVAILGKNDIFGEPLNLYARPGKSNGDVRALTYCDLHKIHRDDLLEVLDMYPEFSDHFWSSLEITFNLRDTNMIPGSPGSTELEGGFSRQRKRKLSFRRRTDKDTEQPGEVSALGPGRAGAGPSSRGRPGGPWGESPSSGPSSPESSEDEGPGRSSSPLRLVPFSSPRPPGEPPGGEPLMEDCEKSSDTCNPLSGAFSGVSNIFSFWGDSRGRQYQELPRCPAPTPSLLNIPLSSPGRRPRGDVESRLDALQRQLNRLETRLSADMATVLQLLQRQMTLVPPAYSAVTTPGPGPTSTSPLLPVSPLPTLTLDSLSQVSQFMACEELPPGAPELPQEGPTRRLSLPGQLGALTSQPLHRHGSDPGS
Chain of Cytochrome P450 2C19 (Homo sapiens) (P33261 whole entry, looked up): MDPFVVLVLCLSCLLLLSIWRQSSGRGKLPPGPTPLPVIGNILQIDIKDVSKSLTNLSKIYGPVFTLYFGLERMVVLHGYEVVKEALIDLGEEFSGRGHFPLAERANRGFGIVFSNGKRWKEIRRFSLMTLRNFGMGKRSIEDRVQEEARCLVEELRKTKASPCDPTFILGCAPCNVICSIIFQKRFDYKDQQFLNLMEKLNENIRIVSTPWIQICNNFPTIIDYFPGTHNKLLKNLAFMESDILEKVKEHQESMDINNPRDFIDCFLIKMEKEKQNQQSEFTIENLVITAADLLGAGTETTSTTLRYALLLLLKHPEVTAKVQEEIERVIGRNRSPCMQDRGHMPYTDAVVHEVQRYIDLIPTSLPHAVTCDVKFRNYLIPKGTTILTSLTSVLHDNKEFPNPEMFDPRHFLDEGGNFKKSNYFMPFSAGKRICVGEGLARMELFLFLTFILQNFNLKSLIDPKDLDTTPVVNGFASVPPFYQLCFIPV

Take `CCOC(=O)c1ccccc1S(=O)(=O)NC(=O)Nc1nc(Cl)cc(OC)n1`: the Potency result in assay [1], in assay [2], in [3], in assay [4], in [5] and in assay [6] was “inactive” in each case. Besides, the Potency entry in assay [7] is “inactive”.
As for `CC1(C)CN=C(NN=C(/C=C/c2ccc(C(F)(F)F)cc2)/C=C/c2ccc(C(F)(F)F)cc2)NC1`, the Potency result in [1], in assay [2], in assay [3], in [8] and in assay [9] was “inactive” each time. Also, the Potency is 11.2 µM (active) in assay [4] and 389 nM (active) in assay [7].
In the case of `FC(Cl)(Cl)Cl`, the Potency entry in assay [1], in assay [2], in assay [3], in [4], in assay [7] and in assay [9] was “inactive” in each case.
Consider `C=CCOC(N)=O`, for which the Potency result in assay [1], in [2], in [3], in [4], in [8] and in [7] was “inactive” in each case. Also, the Potency entry in [9] is “inactive”.
In the case of `COc1ccc(N)cc1N`, the Potency entry in [1], in [2] and in assay [3] was “inactive” each time. Besides, the Potency in assay [4] is 10.3 µM (active) and 17.1 µM (active); in assay [8], 732 nM (active) and 3.83 µM (active); in assay [6] it was 6.53 µM (active) and 38.3 µM (active); in assay [9], 11.6 µM (active).
With `Brc1c(Br)c(Br)c(Oc2c(Br)c(Br)c(Br)c(Br)c2Br)c(Br)c1Br`, the activity change, negative = inhibition in assay [1] was -1.63% [at 23.6 µM]; in assay [2], 6.2% [at 23.8 µM]; in assay [3] it was -0.487% [at 23.6 µM]; in assay [4] it was 0.431% [at 23.6 µM]; in [8], 12.5% [at 23.6 µM]; in assay [6], -11% [at 23.6 µM]. The activity change, negative = inhibition is -0.0422% [at 15.8 µM] in [7] and 2.2% [at 23.6 µM] in assay [9].
Take `CCOC(=O)OC1=C(c2cc(C)ccc2C)C(=O)NC12CCC(OC)CC2` (configuration not stated): the Potency entry in assay [1], in assay [2], in [3], in assay [4] and in assay [7] was “inactive” each time. In addition, the Potency in assay [6] is 44.8 µM (active).
For `ClC(Cl)=C(c1ccc(Cl)cc1)c1ccc(Cl)cc1`, the Potency entry in assay [1], in assay [2], in assay [3], in assay [4] and in assay [9] was “inactive” each time. Besides, the Potency in assay [8] is 409 nM (active) and 710 nM (active); in assay [6], 5.78 µM (active) and 5.64 µM (active); in [7], 39.9 µM (active) and 49 µM (active).
In the case of `Oc1ccc(C2(c3ccc(O)cc3)CCCCC2)cc1`, the Potency entry in [1], in [2] and in assay [3] was “inactive” in each case. Also, the figures for the Potency in [8] and in assay [5] were 37.8 µM (active) and 33.7 µM (active), respectively.
For the compound `ClCc1ccc(Cl)cc1Cl`, the Potency result in assay [1], in assay [2], in [3], in assay [4], in assay [5] and in assay [7] was “inactive” in each case. Also, the Potency entry in assay [9] was “inactive”.
Consider `C=CC(=O)OCCCCOC(=O)C=C`, for which the Potency result in [1], in assay [2], in [3], in assay [4], in [7] and in assay [9] was “inactive” throughout. Besides, the Potency in assay [6] was 35.6 µM (active).
On to `O=c1oc2ccccc2c(O)c1Cc1c(O)c2ccccc2oc1=O`, for which the Potency result in assay [1], in [2], in assay [3], in [4], in [8] and in [7] was “inactive” each time. The Potency entry in [9] is “inactive”. Further, the Potency in [6] was 24.5 µM (active).
For `BrC(Br)C(Br)(Br)Br`, the Potency entry in assay [1], in assay [2] and in [3] was “inactive” each time. In assay [8], the Potency is 40.2 µM (active).
As to `CCC(C)c1cc(C(C)(C)C)cc(-n2nc3ccccc3n2)c1O` (configuration not stated), the Potency result in [1], in [2], in assay [3], in assay [4], in [8] and in assay [7] was “inactive” each time. Besides, in assay [9], the Potency result was “inactive”.
For the compound `Clc1ccc(-c2ccccc2)cc1`, the Potency result in [1], in assay [2], in assay [3], in assay [4], in assay [5] and in assay [7] was “inactive” in each case. Moreover, the Potency result in [9] was “inactive”. For the same compound, in [6], the Potency is 39.9 µM (active).
As for `Cc1ccc(CCl)cc1`, the Potency entry in [1], in assay [2], in assay [3], in [4], in assay [8] and in assay [6] was “inactive” in each case. In addition, in assay [9], the Potency entry was “inactive”.
For the compound `CC1(C)[C@H](C(=O)O[C@H](C#N)c2cccc(Oc3ccccc3)c2)[C@@H]1/C=C(\Cl)C(F)(F)F`, the Potency entry in assay [1], in assay [2], in assay [3], in assay [4], in [7] and in assay [9] was “inactive” in each case. In assay [8], the Potency is 5.86 µM (active) and 7.1 µM (active).
For the compound `C[CH2][Hg][N]1C(=O)C2C(C1=O)C1(Cl)C(Cl)=C(Cl)C2(Cl)C1(Cl)Cl` (configuration not stated), the results for the activity change, negative = inhibition in assay [1], in [2] and in [3] were -5.88% [at 23.6 µM], 11.1% [at 23.8 µM] and -0.312% [at 23.6 µM], respectively. Also, the values for the Potency in [4], in assay [5] and in assay [9] were 16.9 µM (active), 13.5 µM (active) and 13.5 µM (active), respectively.
With `Cc1ccc(C(=O)Cl)cc1`, the Potency entry in assay [1], in [2], in assay [3], in assay [4], in assay [6] and in assay [7] was “inactive” throughout.
For `N#Cc1c(-c2ccc(Cl)cc2)[nH]c(C(F)(F)F)c1Br`, the Potency result in assay [1], in assay [2], in assay [3] and in assay [9] was “inactive” in each case. Also, the results for the Potency in assay [8], in assay [5] and in [6] were 39.9 µM (active), 11.2 µM (active) and 0.317 µM (active), respectively.
As to `NC(=O)CCl`, the Potency entry in [1], in assay [2], in [3], in assay [8], in assay [5] and in assay [6] was “inactive” each time. Further, the Potency entry in assay [7] and in assay [9] was “inactive” in each case.
For `CC(C)(C)c1ccc(CSc2cnn(C(C)(C)C)c(=O)c2Cl)cc1`, the Potency entry in [1], in assay [2] and in [3] was “inactive” each time. Also, the Potency in assay [8] is 7.96 µM (active); in [5], 6.33 µM (active); in [6], 25.2 µM (active).
For `C[C@H]1CC[C@@H]2[C@@H](C)[C@H]3[C@H](C[C@H]4[C@@H]5CC=C6CC(O[C@@H]7O[C@H](CO)[C@H](O)[C@H](O[C@@H]8O[C@H](CO)[C@@H](O)[C@H](O)[C@H]8O)[C@H]7O[C@H]7O[C@@H](C)[C@H](O)[C@@H](O)[C@H]7O)CC[C@]6(C)[C@H]5CC[C@]34C)N2C1` (some centres not stated), the Potency result in assay [1], in assay [3], in assay [8], in assay [5], in [7] and in assay [9] was “inactive” each time. In assay [2], the Potency is 2.92 µM (active).
For `SCc1ccco1`, the Potency result in assay [1], in assay [2], in assay [3] and in [7] was “inactive” in each case. The figures for the Potency in assay [8], in [5] and in [6] were 39.9 µM (active), 35.6 µM (active) and 35.6 µM (active), respectively.
Take `Cl/C=C\CCl`: the Potency entry in assay [1], in assay [2], in assay [3], in assay [8], in assay [5] and in [7] was “inactive” throughout. In addition, the Potency entry in assay [9] was “inactive”. The Potency in assay [6] was 35.6 µM (active).
In the case of `C[C@@H]1O[C@@H](O[C@H]2C[C@@H](O)[C@]3(CO)[C@H]4[C@H](O)C[C@]5(C)[C@@H](C6=CC(=O)OC6)CC[C@]5(O)[C@@H]4CC[C@]3(O)C2)[C@H](O)[C@H](O)[C@H]1O`, the Potency result in [1], in assay [2], in assay [3], in [8], in [5] and in assay [7] was “inactive” in each case. Also, the Potency result in [9] is “inactive”.
Take `Nc1ccc(Cc2ccc(N)c(Cl)c2)cc1Cl`: the Potency entry in assay [1], in assay [2], in assay [3] and in assay [7] was “inactive” each time. Besides, the Potency was 6.86 µM (active) in [8], 61.2 µM (active) in assay [5] and 3.44 µM (active) in assay [9].
As to `O=C(CCl)C(Cl)Cl`, the Potency entry in assay [1], in assay [2], in assay [3], in [7] and in assay [9] was “inactive” in each case. Moreover, the Potency in assay [8] is 56.9 µM (active); in [5], 40.3 µM (active).
